Measured values published in PubChem BioAssay.
For some assays here: Results with a measured potency or affinity are listed apart. The source made the active and inactive calls. Unless noted, how the calls were made is not given here.

Experiments:
[1] = blockers of polyQ-driven CASP3 activation – cell-based (AID 1583); conditions: polyglutamine-induced caspase-3 activation, cell assay; stronger effect = higher value;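 tested at 10 µM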
[2] = yeast 75Q aggregation reduction – 75Q-TubU reporter (AID 1593); conditions: Yeast 75Q polyglutamine aggregation reporter
[3] = restoration of touch response, mutant HTT neurons – whole organism, C. elegans mechanosensory neurons, N-terminal huntingtin (AID 1599); conditions: C. elegans polyQ-huntingtin mechanosensory neurons, stronger effect = higher value
[4] = blockers of cytochrome c efflux from mitochondria – biochemical, purified mitochondria (AID 1603); conditions: stronger effect = lower value;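 further: mouse liver mitochondria challenged with calcium chloride; signal normalized to the plate average as 100%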
[5] = polyglutamine aggregate formation blockers (AID 1604); conditions: polyglutamine-induced protein aggregation inhibition assay; stronger effect = higher value; tested at 2.5 µM
[6] = glutamate transport activators, MN-1 cells, MN-1 cell line (AID 1612); conditions: MN-1 motor neuron cells, stronger effect = higher value;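 further: tested at 1 µM final; 0% = mean of DMSO vehicle wells on each plate; positive means more glutamate uptake than control and negative means less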
[7] = 75Q-TubH aggregate inhibition, S. cerevisiae, yeast (AID 1616); conditions: S. cerevisiae 75Q-TubH polyglutamine aggregation suppression; stronger effect = higher value
[8] = compounds altering viability of human ES cells (AID 493140); conditions: human embryonic stem cell survival screen; stronger effect = higher value;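 further: cells exposed to compounds for four days before counting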
[9] = signal quenchers or enhancers, Cy5 substrate/SSB – biochemical, NIH Clinical Collection, E. coli SSB, artefact control for HCV NS3 helicase inhibitor project (AID 743268); conditions: Cy5-oligo bound E. coli SSB, fluorescence interference
[10] = test system: Hepatitis C virus NS3 helicase; experiment: blockers of NS3h binding to DNA – biochemical, fluorescence polarization, NIH Clinical Collection, primary screen (AID 743270); conditions: NS3 helicase binding to Cy5-dT15 DNA, stronger effect = higher value, concentration not given here
[11] = molecular target: Single-stranded DNA-binding protein (Escherichia coli (strain K12)) (UniProt P0AGE0); experiment: SSB-ssDNA binding inhibitors – biochemical, fluorescence polarization, NIH Clinical Collection, counter-screen for HCV NS3 helicase inhibitor project (AID 743271; in the data active means inhibition above about 28%); conditions: E. coli SSB-DNA binding, stronger effect = higher value, concentration not given here
[12] = compounds distorting NS3 helicase fluorescence signal – biochemical, NIH Clinical Collection, artefact control for HCV NS3 helicase inhibitor project (AID 743272); conditions: fluorescence interference counterscreen, HCV NS3 helicase assay; stronger effect = lower value;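 further: HCV NS3 helicase with a Cy5 labelled single stranded DNA probe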

CCC(=O)c1ccc2c(c1)N(CC(C)N(C)C)c1ccccc1S2 (stereo unspecified)
inhibition [1]: -29.2% | score [2]: 1.17 | rescue above control [3]: 1.64 | cytochrome c release ratio [4]: 1.13 | inhibition of aggregation [5]: 69.7% | glutamate uptake change [6]: -2.12% | aggregation suppression score [7]: 1.33

CC(=O)CCC1C2=NC(=C\C3=NC(=C(/C)C4=NC(C)(C5[N-]/C(=C\2C)C(C)(CCC(=O)NCC(C)OP(=O)(O)O[C@@H]2[C@@H](CO)OC(n6cnc7cc(C)c(C)cc76)[C@@H]2O)C5CC(N)=O)C(C)(CC(N)=O)C4CCC(N)=O)/C(C)(CC(N)=O)C3CCC(N)=O)/C1(C)C.[CH2-][C@H]1OC(n2cnc3c(N)ncnc32)[C@H](O)[C@@H]1O.[Co+2] (stereo partly specified)
inhibition [1]: 55.6% | score [2]: 1.56 | rescue above control [3]: 0.82 | cytochrome c release ratio [4]: 0.56 | inhibition of aggregation [5]: 44.4% | glutamate uptake change [6]: 14.2% | aggregation suppression score [7]: 1.42

CCC(=O)OC1CCC2C3CCc4cc(O)ccc4C3CCC12C (stereo unspecified)
inhibition [1]: 6.67% | score [2]: 0.64 | rescue above control [3]: -1.7 | cytochrome c release ratio [4]: 1.72 | inhibition of aggregation [5]: 85.9% | glutamate uptake change [6]: -23.3% | aggregation suppression score [7]: 0.421

C=C(NC(=O)C(=C)NC(=O)c1csc(C2=NC3c4csc(n4)C4NC(=O)c5csc(n5)C(C(C)(O)C(C)O)NC(=O)C5CSC(=N5)/C(=C/C)NC(=O)C(C(C)O)NC(=O)c5csc(n5)C3(CC2)NC(=O)C(C)NC(=O)C(=C)NC(=O)C(C)NC(=O)C(C(C)CC)NC2C=Cc3c(C(C)O)cc(nc3C2O)C(=O)OC4C)n1)C(N)=O (stereo unspecified)
survival [8]: 0.917 (inactive)

CO[C@H]1/C=C/O[C@@]2(C)Oc3c(C)c(O)c4c(O)c(c5c(c4c3C2=O)=NC2(CCN(CC(C)C)CC2)N=5)NC(=O)/C(C)=C\C=C\[C@H](C)[C@H](O)[C@@H](C)[C@@H](O)[C@@H](C)[C@H](OC(C)=O)[C@@H]1C
fluorescence ratio [9]: 1.02 (inactive) | inhibition [10]: 1.36% (inactive) | inhibition [11]: 6.39% (inactive) | fluorescence ratio [12]: 0.96 (inactive)
